Here are results for 15 compounds from PubChem BioAssay.

Each structure is given as a SMILES string. Records with an inconclusive call do not appear. Calls of active or inactive are those of the source. Rule as the data show it, unless noted: active = nuclear beta-catenin stimulation mostly above about 4.2% (no sharp cut-off); inactive = mostly below about 10%.

A short description of test [1]: stimulators of nuclear beta-catenin in C2C12, primary screen, imaging, WNT3A-conditioned medium, mouse C2C12, NPC library (AID 1117326). As to conditions: stronger effect = higher value.
Test [2] is described as follows: stimulators of insulin release from INS-1E, primary screen, cell-based, 5 mM glucose, NPC library (AID 1117329;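 active = compound raises insulin release from rat beta cells at 5 mM glucose, no numeric limit stated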). As to conditions: rat INS-1E insulin secretion, at 10 µM, stronger effect = higher value.
The nature of test [3]: growth inhibition of GSK3B-pretreated HCT116 cells – cell-based, CellTiter-Glo, 0.2 to 20 µM (AID 1117336;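 active = compounds lowering colon cancer cell viability after pretreatment blocking the GSK3B kinase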). The conditions noted are these: HCT116 viability after GSK3B inhibitor, at 20 µM, stronger effect = higher value. (In general: ATP-based viability assays read luminescence as a measure of living cells.)
Test [4] in a line: HCT116 colon cancer cell growth inhibition, primary screen, CellTiter-Glo luminescence, NPC library (AID 1117342;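 active = compounds that lower survival of HCT116 colon cancer cells in the luminescence readout, no numeric limit stated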). The conditions noted are these: at 20 µM (top of the series).
Test [5] can be described thus: CellTiter-Glo luminescent readout of SW480 viability loss, NPC library primary (AID 1117343;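 active = compounds that lower viability of the colon cancer cells in the luminescence readout, with no numeric limit stated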). The conditions noted are these: CellTiter-Glo luminescence; at 20 µM (top of the series) unless noted.
A short description of test [6]: decreased DLD-1 cellular survival, CellTiter-Glo luminescent readout, NPC compound collection, primary HTS (AID 1117346;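 active = compounds that lower survival of DLD-1 colon cancer cells in the luminescence readout, no cutoff given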). The conditions noted are these: DLD-1 viability, CellTiter-Glo luminescence; at 20 µM (top of the series).
The nature of test [7]: inhibition of endothelial tube formation, primary screen, imaging, VEGF stimulated, CD31 staining, tube area, NPC library (AID 1117340;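 active = compound that reduces growth-factor-driven endothelial tube area in a mixed cell culture, no cutoff stated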). The conditions noted are these: VEGF-stimulated ADSC/ECFC co-culture, at 10 µM, stronger effect = higher value.
Test [8] in a line: glucagon-like peptide 1 release enhancers, primary assay, NCI-H716 cell line, NPC library (AID 1117341;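 active = compound raises GLP1 secretion from the human gut endocrine cells, with no numeric limit stated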). The conditions noted are these: NCI-H716 cells, at 10 µM, stronger effect = higher value.
Test [9] has as its target Mitogen-activated protein kinase 7 (Homo sapiens) (UniProt Q13164). Put plainly: ERK5 transactivation activators in reporter cells, primary screen, cell-based, HTS (AID 1508626;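 active = luciferase signal above three times the same-plate solvent-only control wells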;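 also: luciferase driven by Gal4-ERK5 fusion binding five Gal4 sites before minimal TATA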). As to conditions: HeLa Gal4-ERK5 transactivation, 18 h, at 5 µM, stronger effect = higher value.
Test [10] addresses NAD(+) hydrolase SARM1 (Homo sapiens) (UniProt Q6SZW1). Put plainly: SARM1 TIR NADase inhibitors, cell lysate, NAD-Glo luminescence (AID 1508614;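 active = compound whose remaining NAD level is above about 45 nM, limit read from the data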;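 also: higher remaining NAD means stronger inhibition of SARM1 NADase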). The conditions noted are these: SAM-TIR HEK293T lysate NADase, at 1 µM, stronger effect = higher value.
Test [11] concerns the target ATP-dependent translocase ABCB1 (Homo sapiens) (UniProt P08183). As to the kind of experiment: MDR1 (ABCB1) efflux transporter inhibition, cell-based (AID 377; in the data active = fluorescence slope change above about 50%). As to conditions: MDR1-expressing cells, fluorescent substrate accumulation slope; stronger effect = higher value; concentration not given here.
A short description of test [12]: hESC survival regulators, cell-based (AID 493140; call rule not given here;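 also: cells exposed to compounds for four days before counting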). The conditions noted are these: human embryonic stem cell survival screen; stronger effect = higher value.
Test [13] can be described thus: sensitizers of A549 cells to miR-34 induction, primary screen, imaging, A549 dox-inducible miR-34, nuclei and caspase counts (AID 1347080;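 active = compounds whose cell count with miR-34 switched on is under 0.7 times the count with it off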). The conditions noted are these: A549 miR-34 inducible, Hoechst nuclei count, 48 h.
Test [14] is described as follows: survival rescue of mitochondrial mutant cells in low glucose, primary screen, MELAS cybrids, Rieske KO mouse fibroblasts, CellTiter-Glo (AID 1508586;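 active = mean z-score across replicates of 1.96 or higher in either the MELAS or the Rieske mutant cell line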;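 also: z relative to plate mean and SD of compound and empty wells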).

Sequence of Mitogen-activated protein kinase 7 (Homo sapiens) (Q13164 whole entry, looked up, the tested form may be a part): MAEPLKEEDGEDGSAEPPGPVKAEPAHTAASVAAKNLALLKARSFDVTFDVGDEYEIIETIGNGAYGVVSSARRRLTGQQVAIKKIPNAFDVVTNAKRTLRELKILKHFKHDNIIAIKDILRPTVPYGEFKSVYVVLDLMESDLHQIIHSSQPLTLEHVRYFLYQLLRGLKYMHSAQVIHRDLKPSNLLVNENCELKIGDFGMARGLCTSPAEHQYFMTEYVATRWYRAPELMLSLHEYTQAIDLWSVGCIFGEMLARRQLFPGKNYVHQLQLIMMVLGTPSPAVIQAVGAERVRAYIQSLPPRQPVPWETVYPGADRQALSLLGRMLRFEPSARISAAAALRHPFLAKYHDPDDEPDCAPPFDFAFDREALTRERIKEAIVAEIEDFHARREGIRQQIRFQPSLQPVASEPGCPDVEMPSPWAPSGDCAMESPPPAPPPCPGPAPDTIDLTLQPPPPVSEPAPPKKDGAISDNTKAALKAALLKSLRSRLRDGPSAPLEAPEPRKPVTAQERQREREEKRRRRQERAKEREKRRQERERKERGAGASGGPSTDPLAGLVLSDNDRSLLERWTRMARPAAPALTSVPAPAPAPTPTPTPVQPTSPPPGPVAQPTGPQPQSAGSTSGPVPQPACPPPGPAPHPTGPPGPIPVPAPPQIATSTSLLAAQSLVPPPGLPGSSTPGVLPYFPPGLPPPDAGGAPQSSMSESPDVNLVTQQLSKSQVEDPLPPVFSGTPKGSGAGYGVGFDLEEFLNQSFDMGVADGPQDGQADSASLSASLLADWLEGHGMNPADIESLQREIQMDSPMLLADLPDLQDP
Sequence of ATP-dependent translocase ABCB1 (Homo sapiens) (P08183 whole entry, looked up): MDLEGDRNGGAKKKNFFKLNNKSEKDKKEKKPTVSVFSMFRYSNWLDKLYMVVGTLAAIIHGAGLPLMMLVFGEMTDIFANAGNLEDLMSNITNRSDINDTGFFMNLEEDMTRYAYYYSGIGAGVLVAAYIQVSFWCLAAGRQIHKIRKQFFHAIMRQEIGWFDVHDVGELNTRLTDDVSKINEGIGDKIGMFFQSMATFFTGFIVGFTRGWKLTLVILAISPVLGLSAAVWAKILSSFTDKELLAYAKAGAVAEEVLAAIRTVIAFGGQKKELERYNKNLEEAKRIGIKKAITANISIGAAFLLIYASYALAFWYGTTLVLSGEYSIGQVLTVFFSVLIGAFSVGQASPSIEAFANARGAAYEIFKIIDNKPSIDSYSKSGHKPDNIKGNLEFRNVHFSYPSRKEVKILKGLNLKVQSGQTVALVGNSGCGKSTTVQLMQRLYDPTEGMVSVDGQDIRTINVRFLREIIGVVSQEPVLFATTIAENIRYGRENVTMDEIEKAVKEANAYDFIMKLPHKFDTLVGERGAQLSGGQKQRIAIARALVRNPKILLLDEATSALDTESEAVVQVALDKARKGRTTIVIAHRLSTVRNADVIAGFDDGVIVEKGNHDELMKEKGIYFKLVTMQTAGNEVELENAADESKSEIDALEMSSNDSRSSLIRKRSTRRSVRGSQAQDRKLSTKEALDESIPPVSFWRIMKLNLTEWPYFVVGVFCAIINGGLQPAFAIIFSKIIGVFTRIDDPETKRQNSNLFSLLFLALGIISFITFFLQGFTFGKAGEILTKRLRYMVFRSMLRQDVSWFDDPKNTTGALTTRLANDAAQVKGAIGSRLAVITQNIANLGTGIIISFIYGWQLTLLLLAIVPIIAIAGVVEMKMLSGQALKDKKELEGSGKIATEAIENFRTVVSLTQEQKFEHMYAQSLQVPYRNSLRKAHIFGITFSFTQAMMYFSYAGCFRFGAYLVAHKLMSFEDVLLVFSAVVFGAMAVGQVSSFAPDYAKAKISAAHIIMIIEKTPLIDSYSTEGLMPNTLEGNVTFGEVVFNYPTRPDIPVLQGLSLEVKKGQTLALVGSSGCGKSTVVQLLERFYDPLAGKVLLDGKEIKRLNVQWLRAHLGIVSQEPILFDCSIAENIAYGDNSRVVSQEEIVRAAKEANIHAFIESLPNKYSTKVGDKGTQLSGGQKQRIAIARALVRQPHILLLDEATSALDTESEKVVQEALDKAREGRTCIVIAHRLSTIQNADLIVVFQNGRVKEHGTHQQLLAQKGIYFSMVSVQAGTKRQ
Sequence of NAD(+) hydrolase SARM1 (Homo sapiens) (Q6SZW1 whole entry, looked up): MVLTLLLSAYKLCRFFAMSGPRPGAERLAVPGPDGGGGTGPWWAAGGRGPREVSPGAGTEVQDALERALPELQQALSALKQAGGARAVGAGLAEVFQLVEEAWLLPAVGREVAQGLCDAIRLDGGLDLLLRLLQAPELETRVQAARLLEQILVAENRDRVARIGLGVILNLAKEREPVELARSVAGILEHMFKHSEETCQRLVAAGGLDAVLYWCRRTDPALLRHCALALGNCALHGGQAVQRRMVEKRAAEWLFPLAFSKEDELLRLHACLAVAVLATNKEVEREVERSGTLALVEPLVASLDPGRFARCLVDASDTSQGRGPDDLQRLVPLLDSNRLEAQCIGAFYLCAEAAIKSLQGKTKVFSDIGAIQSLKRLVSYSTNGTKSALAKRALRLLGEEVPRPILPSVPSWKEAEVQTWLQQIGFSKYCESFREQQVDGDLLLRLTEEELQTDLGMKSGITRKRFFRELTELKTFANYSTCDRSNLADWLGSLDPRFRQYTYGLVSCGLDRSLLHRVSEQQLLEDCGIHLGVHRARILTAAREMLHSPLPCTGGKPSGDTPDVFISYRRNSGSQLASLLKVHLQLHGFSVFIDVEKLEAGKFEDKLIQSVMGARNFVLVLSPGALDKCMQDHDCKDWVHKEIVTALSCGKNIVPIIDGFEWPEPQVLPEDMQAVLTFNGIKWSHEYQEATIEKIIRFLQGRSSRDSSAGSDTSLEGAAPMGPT

Turning to `c1ccc2ccccc2c1`, the nuclear beta-catenin stimulation in test [1] (at 10 µM) was 0.7% (inactive); in test [1] (stimulation, at 2 µM), 7.8%. In addition, the insulin secretion stimulation in [2] was 6.8% (inactive). Besides, the viability decrease in test [3] was 13.1% (inactive). The inhibition of viability in test [4] is 14.8% (inactive). The viability decrease (inhibition) in test [5] was -4.5% (inactive); in test [6], 4.2% (inactive).
For the compound `CC(=O)Oc1ccc2c(c1)CC[C@@H]1[C@@H]2CC[C@]2(C)[C@@H](O)CC[C@@H]12`, the nuclear beta-catenin stimulation was 6.2% (inactive) in test [1] (at 10 µM) and 4.6% in [1] (stimulation, at 2 µM). Moreover, in test [2], the insulin secretion stimulation was 1.3% (inactive). Moreover, the viability decrease in [3] was 13.1% (inactive). Moreover, the tube area decrease in test [7] is -71.2% (inactive). Further, in test [8], the GLP1 secretion stimulation was 1.6% (inactive). The inhibition of viability in test [4] was 41.6% (inactive). Also, the viability decrease (inhibition) in test [5] was 72.9% (active); in [6], 35.2% (inactive). For the same compound, the luciferase signal in test [9] is 36 AU (inactive).
Take `O=C(O)C1(C(=O)O)CCC1.[NH2-].[NH2-].[Pt+2]`: the nuclear beta-catenin stimulation in [1] (at 10 µM) is 0% (inactive); in test [1] (stimulation, at 2 µM), -2.2%. Moreover, the insulin secretion stimulation in test [2] was -0.3% (inactive). Moreover, the viability decrease in [3] was 67.5% (active). Also, in test [7], the tube area decrease was 55.4% (active). In addition, the GLP1 secretion stimulation in test [8] was 3% (inactive). The inhibition of viability in test [4] was 31.7% (inactive). For the same compound, the viability decrease (inhibition) is 2.3% (inactive) in [5] and 5.7% (inactive) in test [6]. In addition, the remaining NAD in test [10] was 10 nM (inactive). Also, the luciferase signal in test [9] is 40 AU (inactive).
With `C[C@@H]1CCC[C@H](C)N1`, in [11], the fluorescence slope change was 9.9% (inactive). The survival in test [12] is 4.42 (inactive). Moreover, the nuclear beta-catenin stimulation in test [1] (at 10 µM) was 1.3% (inactive); in [1] (stimulation, at 2 µM), 1%. Besides, the insulin secretion stimulation in test [2] was -1.2% (inactive). For the same compound, in test [3], the viability decrease was -2.8% (inactive). For the same compound, the tube area decrease in test [7] is 3.6% (inactive). The GLP1 secretion stimulation in test [8] is 0.5% (inactive). Besides, the inhibition of viability in test [4] is -4.9% (inactive). For the same compound, the viability decrease (inhibition) in test [5] was 6.2% (inactive); in test [6], 2.2% (inactive).
With `CCCCCCCCCCCCCCCCCC[N+](C)(C)CCC[Si](OC)(OC)OC`, the nuclear beta-catenin stimulation in [1] (at 10 µM) is -0.6% (inactive); in test [1] (stimulation, at 2 µM), -0.8%. Also, the insulin secretion stimulation in test [2] is -0.25% (inactive). Besides, the viability decrease in test [3] is 14.4% (inactive). The GLP1 secretion stimulation in [8] is -3.1% (inactive). In test [4], the inhibition of viability is 12.9% (inactive). The figures for the viability decrease (inhibition) in [5] and in test [6] were -2.9% (inactive) and 1.7% (inactive), respectively.
Take `CCC=CCC=CCC=CCCCCCCCC(=O)O`: the nuclear beta-catenin stimulation in test [1] (at 10 µM) is -0.2% (inactive); in test [1] (stimulation, at 2 µM) it was 0%. For the same compound, in test [2], the insulin secretion stimulation was 2.65% (inactive). The GLP1 secretion stimulation in test [8] is 12.4% (inactive).
Turning to `CCOc1cc(NC(C)=O)ccc1C(=O)OC`, the nuclear beta-catenin stimulation in test [1] (at 10 µM) was 2.6% (inactive); in test [1] (stimulation, at 2 µM) it was 2%. For the same compound, in [2], the insulin secretion stimulation was 4.4% (inactive). For the same compound, the tube area decrease in test [7] is 11.7% (inactive). Further, the GLP1 secretion stimulation in [8] is 0.3% (inactive).
For `C#C[C@]1(OC(C)=O)CC[C@H]2[C@@H]3CCC4=C/C(=N/O)CC[C@@H]4[C@H]3CC[C@@]21CC`, the nuclear beta-catenin stimulation in test [1] (at 10 µM) is 3.7% (inactive); in test [1] (stimulation, at 2 µM) it was 2.1%. Further, the insulin secretion stimulation in test [2] is -0.2% (inactive). For the same compound, in test [3], the viability decrease is 98.8% (active). Further, the tube area decrease in test [7] was 99% (active). Moreover, the GLP1 secretion stimulation in [8] was -2.6% (inactive). The inhibition of viability in test [4] was 99.1% (active). For the same compound, the viability decrease (inhibition) was 102% (active) in test [5] and 101% (active) in [6]. Also, the luciferase signal in test [9] was 24 AU (inactive).
Take `CC(=O)N(c1onc(C)c1C)S(=O)(=O)c1ccc(N)cc1`: the nuclear beta-catenin stimulation in test [1] (at 10 µM) is 0.7% (inactive); in [1] (stimulation, at 2 µM), 0.2%. For the same compound, the insulin secretion stimulation in test [2] is -0.8% (inactive). The viability decrease in test [3] is -73.1% (inactive). The tube area decrease in test [7] was -1% (inactive). Moreover, the GLP1 secretion stimulation in test [8] is -0.8% (inactive). For the same compound, the inhibition of viability in [4] is -3.87% (inactive). Moreover, the viability decrease (inhibition) is 30.4% (inactive) in test [5] and 5.3% (inactive) in test [6]. The luciferase signal in [9] was 40 AU (inactive).
`CN(C)CCCO[C@@H]1[C@H]2OC(C)(C)O[C@H]2O[C@@H]1C(O)CO` (stereo partly specified): the nuclear beta-catenin stimulation in test [1] (at 10 µM) is -2% (inactive); in test [1] (stimulation, at 2 µM), -1%. Further, the insulin secretion stimulation in test [2] is 0.9% (inactive). In addition, the viability decrease in test [3] is 24.4% (inactive). Besides, the tube area decrease in [7] was -18.7% (inactive). In addition, the GLP1 secretion stimulation in test [8] is 0.3% (inactive). Moreover, in test [4], the inhibition of viability was 55.2% (active). Moreover, the figures for the viability decrease (inhibition) in [5] and in [6] were 13.2% (inactive) and 66.4% (active), respectively.
As to `Cc1c(-c2ccc(O)cc2)n(Cc2ccc(OCCN3CCCCCC3)cc2)c2ccc(O)cc12`, the nuclear beta-catenin stimulation in [1] (at 10 µM) was -3.3% (active); in [1] (stimulation, at 2 µM) it was 44.5%. In addition, the insulin secretion stimulation in test [2] is 4.3% (inactive). For the same compound, the viability decrease in test [3] is 99.8% (active). For the same compound, in test [4], the inhibition of viability was 99.7% (active). Further, the results for the viability decrease (inhibition) in [5] and in [6] were 102% (active) and 101% (active), respectively. Besides, the fold change in [13] (stronger effect = lower value, cell number ratio, induced over uninduced) is 0.919 (inactive); in [13] (measured here: relative caspase fold change +Dox/-Dox) it was 0.888. In addition, the cell count in test [13] (measured here: total cells with miR-34 induction, stronger effect = lower value) was found to be 6380; in test [13] (measured here: total cells without miR-34 induction) it was 6940. Also, the z-score in [14] (MELAS cybrid survival, CellTiter-Glo 48 h, stronger effect = higher value) is -0.437 (inactive); in [14] (Rieske KO mouse fibroblast survival, CellTiter-Glo 72 h), 0.502.
In the case of `CO[C@H]1O[C@@H]2O[C@@]3(C)CC[C@H]4[C@H](C)CC[C@@H]([C@@H]1C)[C@@]24OO3`, the nuclear beta-catenin stimulation in test [1] (at 10 µM) was 1.9% (inactive); in [1] (stimulation, at 2 µM), 11.7%. Further, the insulin secretion stimulation in test [2] is -0.85% (inactive). For the same compound, the viability decrease in test [3] was 33.2% (inactive). Besides, in [8], the GLP1 secretion stimulation was 2% (inactive). Moreover, in [4], the inhibition of viability was -3% (inactive). The viability decrease (inhibition) in [5] is 2.9% (inactive); in [6], 7.2% (inactive).
On to `CC(=C(CCOC(=O)C(C)C)SSC(CCOC(=O)C(C)C)=C(C)N(C=O)Cc1cnc(C)nc1N)N(C=O)Cc1cnc(C)nc1N`, for which the nuclear beta-catenin stimulation was -0.6% (inactive) in test [1] (at 10 µM) and 4.5% in test [1] (stimulation, at 2 µM). Also, the insulin secretion stimulation in test [2] was 31.5% (active). Besides, the viability decrease in [3] is 20.6% (inactive). In [4], the inhibition of viability was 30.9% (inactive). Moreover, the viability decrease (inhibition) in [5] was -6.3% (inactive); in test [6] it was -3.9% (inactive).
Take `CC(CC=O)CCCC(C)(C)O` (stereo unspecified): the nuclear beta-catenin stimulation in test [1] (at 10 µM) is 0.5% (inactive); in test [1] (stimulation, at 2 µM) it was -1.3%. The insulin secretion stimulation in [2] was 0.85% (inactive). In addition, in [8], the GLP1 secretion stimulation was 3.1% (inactive).
For `CCC(C(=O)OCCOCCN(CC)CC)c1ccccc1` (stereo unspecified), in that order: 1.3% (inactive), -2.5%, 5.45% (inactive) and 7.5% (inactive).
